Measured values published in PubChem BioAssay (NCATS).
Inconclusive results are not listed. Calls of active or inactive are those of the source. The call rests on the fitted dose curve; in most records, active means well fitted cell-killing curve with a large enough effect; inconclusive means small, poorly fitted or top-dose-only effect, or effect the other way; inactive means no such curve, though single readings can be large or run the other way.

Assay: Quantitative High-Throughput drug screen in 47 multiple myeloma cell lines against the NCATS MIPE library collection: KMM1_JCRB cell viability assay (AID 1918960); further: nearly all actives have a fitted effect of over 30% in size
Conditions: KMM1 myeloma viability, CellTiter-Glo ATP luminescence, 48 h; series mostly up to 45.8 µM; viability (% of DMSO): at the top concentration
Source text: PI: Beverly A. Mock Ph.D.
Laboratory of Cancer Biology and Genetics,
Center for Cancer Research, National Cancer Institute,
National Institute of Health, Bethesda, Maryland
Drug resistance and disease progression are common in multiple myeloma (MM) patients, underscoring the need for new therapeutic combinations. […] We hypothesized that effective combinations would reduce MYC expression and enhance p16 activity. […] These preclinical data identify potentially useful drug combinations for evaluation in drug-resistant MM and reveal potential mechanisms of combined drug sensitivity.
Described herein is the primary MIPE qHTS used to cherrypick compounds. Validated compounds were then further tested for potential synergistic activiy.
[1] Peat TJ, Gaikwad SM, Dubois W, Gyabaah-Kessie N, Zhang S, Gorjifard S, Phyo Z, Andres M, Hughitt VK, Simpson RM, Miller MA, Girvin AT, Taylor A, Williams D, D'Antonio N, Zhang Y, Rajagopalan A, Flietner E, Wilson K, Zhang X, Shinn P, Klumpp-Thomas C, McKnight C, Itkin Z, Chen L, Kazandijian D, Zhang J, Michalowski AM, Simmons JK, Keats J, Thomas CJ, Mock BA. Drug combinations identified by high-throughput screening promote cell cycle transition and upregulate Smad pathways in myeloma. Cancer Lett. 2023 Aug 1;568:216284. doi: 10.1016/j.canlet.2023.216284. Epub 2023 Jun 24. PMID: 37356470; PMCID: PMC10408729.
SEQUENCE No. (e.g., 1, 2, 3, etc.); […] (e.g., Cells, Incubation, Reagent, etc.); VALUE and DESCRIPTION.
1; Cells; 5 uL; white, solid bottom 1536-well Greiner assay plate.
2; Compounds; 23 nL; Kalypsis pin tool (Wako USA) equipped with a 1536-well pin head to transfer to the assay plates.
3; Incubation; 48 hours; 37C incubation.
4; Reagent;5uL; CellTiter Glo (Promega).
5; Detector; 425V; Luminescence; Viewlux PerkinElmer.
NOTES (numbers refer to Sequence numbers above)
1. The cell-based screening methods employed in this study were like those previously published. Briefly, the corresponding myeloma cell lines were screened in 1,536-well plates with 500 cells, 5-uL per well for inhibition of cell viability (assessed by measuring ATP levels with CellTiterGlo).
2. NCATS MIPE 4.0 library of approved and investigational drugs were added using the Kalypsis pin tool. Wells treated with DMSO only for 100% viability and media only cells for 0% viability were used as controls.
3. The assay plates were covered and incubated for 48 hours in a 37C, 5% CO2 incubator with controlled humidity.
4. After 48 hours, CellTilter-GloTM luminescent substrate mix (Promega) reagent was added to the assay plate and plates we incubated for 5 min at room temperature.
5. Signal was measured as median relative luminescence units on a ViewLux (PerkinElmer) multiplate reader.
[1] Heske CM, Davis MI, Baumgart JT, Wilson K, Gormally MV, Chen L, Zhang X, Ceribelli M, Duveau DY, Guha R, Ferrer M, Arnaldez FI, Ji J, Tran HL, Zhang Y, Mendoza A, Helman LJ, Thomas CJ. Matrix Screen Identifies Synergistic Combination of PARP Inhibitors and Nicotinamide Phosphoribosyltransferase (NAMPT) Inhibitors in Ewing Sarcoma. Clin Cancer Res. 2017 Dec 1;23(23):7301-7311. doi: 10.1158/1078-0432.CCR-17-1121. Epub 2017 Sep 12. PMID: 28899971; PMCID: PMC6636827.
Potency means the concentration at half of the fitted maximal effect.

| SMILES | Potency | viability (% of DMSO) |
| --- | --- | --- |
| O=c1cccc2n1CC1CNC[C@H]2C1 | 11.8 µM (active) |  |
| COc1ccc(N(C(=O)Oc2c(C)cccc2C)c2ccnc(Nc3ccc(N4CCN(C)CC4)cc3)n2)c(OC)c1 | 2.96 µM (active) |  |
| CC(=O)O[C@@]12CO[C@H]1C[C@H](O)[C@@]1(C)C(=O)[C@H](O)C3=C(C)[C@@H](O)C[C@@](O)([C@@H](OC(=O)c4ccccc4)[C@@H]21)C3(C)C | 1.18 µM (active) |  |
| COc1cccc2c1[C@]13CCN(CC4CC4)[C@H](C2)[C@]1(OC)CCC(=O)C3 |  | 97.9% (inactive) |
| CCOC(=O)c1cncn1[C@H](C)c1ccccc1 |  | 82.1% (inactive) |
| CC(=Cc1csc(C)n1)[C@@H]1C[C@H]2O[C@]2(C)CCC[C@H](C)[C@@H](O)[C@@H](C)C(=O)C(C)(C)[C@@H](O)CC(=O)O1 | 0.001 µM (active) |  |
| O=S(=O)(CC1CS1)c1ccc(Oc2ccccc2)cc1 (stereo not given) | 5.9 µM (active) |  |
| COC1=CC(C)=C[C@@H](C)[C@@H](O)[C@@H](C)CC(C)=CC=C[C@H](OC)[C@H]([C@@H](C)[C@@H](O)[C@H](C)[C@@]2(O)C[C@@H](O)[C@H](C)[C@@H](C(C)C)O2)OC1=O | 0.0093 µM (active) |  |
| O=C(N[C@H]1CN2CCC1CC2)c1ccc(Cl)cc1 |  | 68.5% (inactive) |
| CCN1CCN(C(=O)Cc2ccc(Nc3ncc(F)c(Nc4ccc(C(=O)Nc5ccccc5Cl)cc4)n3)cc2)CC1 | 2.64 µM (active) |  |
| CN[C@@H]1Cc2cccc3[nH]c(=O)n(c23)C1 |  | 95.4% (inactive) |
| Cc1c(N)nc([C@H](CC(N)=O)NC[C@@H](N)C(N)=O)nc1C(=O)N[C@H](C(=O)N[C@@H](C)[C@H](O)[C@@H](C)C(=O)N[C@@H](C(=O)NCCc1nc(-c2nc(C(=O)NCCC[S+](C)C)cs2)cs1)[C@@H](C)O)C(O[C@H]1O[C@H](CO)[C@H](O)[C@@H](O)[C@@H]1O[C@H]1O[C@H](CO)[C@@H](O)[C@H](OC(N)=O)[C@H]1O)c1cnc[nH]1 (stereo not given in full) | 0.418 µM (active) |  |
| COc1ccc(CC2NCCc3cc(OC)c(OC)cc32)cc1OC (stereo not given) |  | 80.8% (inactive) |
| CCN1C[C@]2(OC(=O)c3ccccc3NC(C)=O)CC[C@H](OC)[C@@]34[C@H]5CC6[C@@H](OC)C[C@](O)(C(C[C@@H]23)[C@@H]14)[C@@]5(O)[C@@H]6OC |  | 86.5% (inactive) |
| NC1CC1c1ccccc1 (stereo not given) |  | 101% (inactive) |
| C[C@H]([C@H](O)CCC(C)(C)O)[C@H]1CC[C@@]2(O)C3=CC(=O)[C@@H]4C[C@@H](O)[C@@H](O)C[C@]4(C)[C@@H]3CC[C@]12C |  | 107% (inactive) |
| CCc1c(C(=O)C(N)=O)c2c(OCC(=O)O)cccc2n1Cc1ccccc1 |  | 107% (inactive) |
| COC[C@H]1OC(=O)c2coc3c2[C@@]1(C)C1=C(C3=O)[C@@H]2CC[C@H](O)[C@@]2(C)C[C@@H]1OC(C)=O | 5.9 µM (active) |  |
| C[C@@H]1CC[C@@]2(OC1)O[C@H]1C[C@H]3[C@@H]4CC=C5C[C@@H](O[C@@H]6O[C@H](CO)[C@@H](O[C@@H]7O[C@@H](C)[C@H](O)[C@@H](O)[C@@H]7O)[C@H](O)[C@@H]6O[C@@H]6O[C@@H](C)[C@H](O)[C@@H](O)[C@@H]6O)CC[C@]5(C)[C@@H]4CC[C@]3(C)[C@@H]1[C@H]2C | 2.64 µM (active) |  |
| COc1ccc2c(c[n+](C)c3c4cc5c(cc4ccc23)OCO5)c1OC | 5.9 µM (active) |  |

| SMILES | Potency | viability (% of DMSO) |
| --- | --- | --- |
| Cc1c(C(=O)c2cccc3ccccc23)c2cccc3c2n1[C@H](CN1CCOCC1)CO3 | 5.26 µM (active) |  |
| CC1=C(O)C(=O)C=C2C1=CC=C1[C@@]2(C)CC[C@@]2(C)[C@@H]3C[C@](C)(C(=O)O)CC[C@]3(C)CC[C@]12C | 0.833 µM (active) |  |
| CC(C)(C)c1cc(C=C(C#N)C#N)cc(Br)c1O | 18.7 µM (active) |  |
| C[C@]12Cc3cn[nH]c3C[C@@H]1CC[C@@H]1[C@H]2CC[C@@]2(C)[C@H]1CC[C@]2(C)O |  | 86.4% (inactive) |
| CC(C)N(CCNC(=O)CN1CCCC1=O)C(C)C |  | 96.4% (inactive) |
| O=[N+]([O-])c1ncc[nH]1 |  | 80.1% (inactive) |
| CSCC[C@@H](NC(=O)[C@@H](Cc1ccccc1)NC(=O)CNC(=O)CNC(=O)[C@@H](N)Cc1ccc(O)cc1)C(=O)O |  | 129% (inactive) |
| C[C@@]12OC(=O)[C@]1([C@@H](O)[C@@H]1C=CCCC1)NC(=O)[C@H]2CCCl | 0.0074 µM (active) |  |
| Cc1ccccc1-n1c(Cn2cnc3c(N)ncnc32)nc2cccc(C)c2c1=O | 0.372 µM (active) |  |
| CCCCCC[C@H]1C(=O)O[C@H](C)[C@H](NC(=O)c2cccc(NC=O)c2O)C(=O)O[C@@H](C)[C@@H]1OC(=O)CC(C)C | 0.418 µM (active) |  |
| CCOP(=O)(OCC)C(C)NC(=O)N(CCCl)N=O (stereo not given) |  | 105% (inactive) |
| Cc1[nH]nc2ccc(-c3cncc(OC[C@@H](N)Cc4c[nH]c5ccccc45)c3)cc12 |  | 120% (inactive) |
| CC(C)(C)[C@]1(O)C[C@@H]2OC(=O)C[C@@]23C(=O)O[C@@H]2OC(=O)[C@H](O)C213 (stereo not given in full) |  | 93.4% (inactive) |
| CC(N[C@H]1C[C@H]1c1ccccc1)c1ccc2c(c1)OCCO2 (stereo not given in full) |  | 112% (inactive) |
| CC1(N2CCC(n3c([C@@H]4CCCNC4)nc4ccccc43)CC2)CCCCCCC1 | 16.6 µM (active) |  |
| CCC(=O)OC1CCC2C3CCC4=CC(=O)CC[C@@]4(C)C3CC[C@]12C (stereo not given in full) |  | 100% (inactive) |
| CCNC(=O)C[C@@H]1N=C(c2ccc(Cl)cc2)c2cc(OC)ccc2-n2c(C)nnc21 | 0.235 µM (active) |  |
| CC(O)=C(C#N)C(=O)Nc1cc(Br)ccc1Br |  | 122% (inactive) |
| O=C(N[C@@H](COc1ccc2[nH]c(=O)[nH]c2c1)c1ccccc1)c1cccn(Cc2ccc(F)c(F)c2)c1=O | 18.7 µM (active) |  |
| C[C@]12CC[C@@H]3[C@@H](CCC4=CC(=O)CC[C@@H]43)[C@@H]1CC[C@@H]2OC(=O)CCc1ccccc1 |  | 107% (inactive) |
